# PMC4081100, “A DNA-binding-site landscape and regulatory network analysis for NAC transcription factors in Arabidopsis thaliana”
# What was measured:
# Assay in all cases: universal protein binding microarray (PBM); transcription factors of Arabidopsis thaliana; high values mean tight binding
# GST-ANAC055(1-171) = biological target: T1, GST-ANAC055(1-171) (Arabidopsis thaliana, UniProt Q9LDY8 1-171); conditions: protein: recombinant; tags: GST; chain copies: 2; dsDNA, one strand shown
# T1 sequence: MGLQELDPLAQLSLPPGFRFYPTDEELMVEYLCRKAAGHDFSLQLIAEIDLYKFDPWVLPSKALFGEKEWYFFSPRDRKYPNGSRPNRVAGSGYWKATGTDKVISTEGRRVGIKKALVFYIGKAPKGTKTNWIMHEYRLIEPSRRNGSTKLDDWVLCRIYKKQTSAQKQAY
# In short: (§1)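 For zinc-finger proteins, zinc acetate was added while GST-tagged NAC-domain, full-length or DNA-binding-domain proteins were induced in cells. Purification used glutathione–Sepharose 4B, and quantification used A280 or anti-GST western blot. Custom all-10-mer Agilent 4 × 180K arrays, made double-stranded by primer extension, each received a protein at 200 to 500 nM final in duplicate. Scoring covered gapped and ungapped 8-mers, with binding given as the normalised enrichment score (E-score).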
# GST-ATAF1 NAC domain = biological target: T2, GST-ATAF1 NAC domain (Arabidopsis thaliana, UniProt Q39013 7-158); conditions: protein: recombinant; tags: GST; chain copies: 2; dsDNA, one strand shown
# T2 sequence: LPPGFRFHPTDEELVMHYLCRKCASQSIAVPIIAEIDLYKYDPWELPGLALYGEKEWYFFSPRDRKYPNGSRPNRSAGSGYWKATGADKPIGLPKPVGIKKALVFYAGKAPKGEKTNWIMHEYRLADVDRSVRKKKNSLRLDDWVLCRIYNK
# In short: as §1
# [1] = biological target: T3, GST-ANAC092(1-285) full length (Arabidopsis thaliana, UniProt Q9FKA0 1-285); conditions: protein: recombinant; tags: GST; chain copies: 2; dsDNA, one strand shown
# T3 sequence: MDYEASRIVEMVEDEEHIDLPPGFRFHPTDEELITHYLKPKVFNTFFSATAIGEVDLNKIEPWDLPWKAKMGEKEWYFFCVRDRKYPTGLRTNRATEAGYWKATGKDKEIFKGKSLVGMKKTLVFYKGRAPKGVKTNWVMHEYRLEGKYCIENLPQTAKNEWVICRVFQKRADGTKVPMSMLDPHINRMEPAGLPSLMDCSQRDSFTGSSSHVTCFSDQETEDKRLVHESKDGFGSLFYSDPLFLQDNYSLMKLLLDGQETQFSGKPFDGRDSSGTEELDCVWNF
# In short: as §1
# GST-NAP(1-166) = biological target: T4, GST-NAP(1-166) (Arabidopsis thaliana, UniProt O49255 1-166); conditions: protein: recombinant; tags: GST; chain copies: 2; dsDNA, one strand shown
# T4 sequence: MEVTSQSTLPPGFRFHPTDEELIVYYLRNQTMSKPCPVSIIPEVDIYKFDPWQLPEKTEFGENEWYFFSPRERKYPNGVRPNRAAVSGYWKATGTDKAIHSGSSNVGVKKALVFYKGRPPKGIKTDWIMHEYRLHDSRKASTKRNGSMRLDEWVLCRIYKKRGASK
# In short: as §1
# GST-VND3 NAC domain = biological target: T5, GST-VND3 NAC domain (Arabidopsis thaliana, UniProt Q9FH59 12-162); conditions: protein: recombinant; tags: GST; chain copies: 2; dsDNA, one strand shown
# T5 sequence: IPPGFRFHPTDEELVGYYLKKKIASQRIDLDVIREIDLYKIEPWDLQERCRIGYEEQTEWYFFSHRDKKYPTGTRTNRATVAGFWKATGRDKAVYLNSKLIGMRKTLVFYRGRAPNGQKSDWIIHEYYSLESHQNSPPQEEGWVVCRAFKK
# In short: as §1
# GST-VND7 NAC domain = biological target: T6, GST-VND7 NAC domain (Arabidopsis thaliana, UniProt Q9C8W9 9-158); conditions: protein: recombinant; tags: GST; chain copies: 2; dsDNA, one strand shown
# T6 sequence: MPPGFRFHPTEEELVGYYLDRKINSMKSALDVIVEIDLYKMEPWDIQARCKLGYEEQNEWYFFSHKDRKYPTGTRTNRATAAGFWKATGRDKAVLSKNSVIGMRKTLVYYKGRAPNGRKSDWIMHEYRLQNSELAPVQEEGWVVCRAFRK
# In short: as §1
# GST-WRKY1(266-371) = GST-WRKY1(266-371) (Arabidopsis thaliana, UniProt Q9SI37 266-371); conditions: protein: recombinant; tags: GST; dsDNA, one strand shown
# In short: as §1
# GST-ANAC019 NAC domain = biological target: T7, GST-ANAC019 NAC domain (Arabidopsis thaliana, UniProt Q9C932 14-162); conditions: protein: recombinant; tags: GST; chain copies: 2; dsDNA, one strand shown
# T7 sequence: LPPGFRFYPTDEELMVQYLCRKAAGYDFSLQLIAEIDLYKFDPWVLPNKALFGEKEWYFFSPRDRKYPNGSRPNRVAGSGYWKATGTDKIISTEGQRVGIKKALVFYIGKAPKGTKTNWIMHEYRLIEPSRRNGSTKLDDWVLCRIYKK
# In short: as §1
# GST-NST2(1-184) = biological target: T8, GST-NST2(1-184) (Arabidopsis thaliana, UniProt Q9M274 1-184); conditions: protein: recombinant; tags: GST; chain copies: 2; dsDNA, one strand shown
# T8 sequence: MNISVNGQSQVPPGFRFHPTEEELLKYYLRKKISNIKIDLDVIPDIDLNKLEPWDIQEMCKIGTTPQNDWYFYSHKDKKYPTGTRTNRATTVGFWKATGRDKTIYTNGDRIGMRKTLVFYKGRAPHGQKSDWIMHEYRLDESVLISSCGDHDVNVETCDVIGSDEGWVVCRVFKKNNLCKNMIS
# In short: as §1
# GST-NTL6(1-168) = GST-NTL6(1-168) (Arabidopsis thaliana, UniProt Q9SCK6 1-168); conditions: protein: recombinant; tags: GST; chain copies: 2; dsDNA, one strand shown
# In short: as §1
# GST-ANAC092(1-176) = biological target: T9, GST-ANAC092(1-176) (Arabidopsis thaliana, UniProt Q9FKA0 1-176); conditions: protein: recombinant; tags: GST; chain copies: 2; dsDNA, one strand shown
# T9 sequence: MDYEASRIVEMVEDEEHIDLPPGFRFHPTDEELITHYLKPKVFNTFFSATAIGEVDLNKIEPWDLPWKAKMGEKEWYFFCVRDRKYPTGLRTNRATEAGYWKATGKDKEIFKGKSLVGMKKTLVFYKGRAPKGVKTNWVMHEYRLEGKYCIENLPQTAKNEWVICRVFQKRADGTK
# In short: as §1
# GST-NTL8 NAC domain = biological target: T10, GST-NTL8 NAC domain (Arabidopsis thaliana, UniProt Q9XIN7 14-156); conditions: protein: recombinant; tags: GST; chain copies: 2; dsDNA, one strand shown
# T10 sequence: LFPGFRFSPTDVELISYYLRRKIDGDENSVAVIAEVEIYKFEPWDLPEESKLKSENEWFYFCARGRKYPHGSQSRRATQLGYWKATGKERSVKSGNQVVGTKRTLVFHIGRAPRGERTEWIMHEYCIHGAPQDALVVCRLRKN
# In short: as §1
# Sequence of GST-WRKY1(266-371) (Q9SI37 266-371): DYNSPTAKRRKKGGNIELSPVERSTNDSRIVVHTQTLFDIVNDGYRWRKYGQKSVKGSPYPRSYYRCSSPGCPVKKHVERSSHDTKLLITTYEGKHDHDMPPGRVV
# Sequence of GST-NTL6(1-168) (Q9SCK6 1-168): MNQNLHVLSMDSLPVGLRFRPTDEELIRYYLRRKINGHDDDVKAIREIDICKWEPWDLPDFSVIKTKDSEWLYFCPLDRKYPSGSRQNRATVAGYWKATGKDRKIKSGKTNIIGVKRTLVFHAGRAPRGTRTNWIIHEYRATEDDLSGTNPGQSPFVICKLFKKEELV
sequence,measurement,setting,value
GTTGACAA,binding signal,GST-ANAC055(1-171),0.127 E-score
same,binding signal,GST-ATAF1 NAC domain,0.195 E-score
same,binding signal,[1],0.055 E-score
same,binding signal,GST-NAP(1-166),0.116 E-score
same,binding signal,GST-VND3 NAC domain,0.0521 E-score
same,binding signal,GST-VND7 NAC domain,0.0726 E-score
same,binding signal,GST-WRKY1(266-371),0.446 E-score
AGAGTCAA,binding signal,GST-ANAC019 NAC domain,0.108 E-score
same,binding signal,GST-NST2(1-184),0.0818 E-score
same,binding signal,GST-VND3 NAC domain,0.0953 E-score
same,binding signal,GST-VND7 NAC domain,0.0931 E-score
same,binding signal,GST-WRKY1(266-371),0.48 E-score
GTCAAATA,binding signal,GST-NTL6(1-168),0.0593 E-score
same,binding signal,GST-ANAC055(1-171),0.0664 E-score
same,binding signal,GST-ATAF1 NAC domain,0.141 E-score
same,binding signal,GST-NAP(1-166),0.0873 E-score
same,binding signal,GST-VND3 NAC domain,0.0795 E-score
same,binding signal,GST-VND7 NAC domain,0.139 E-score
same,binding signal,GST-WRKY1(266-371),0.461 E-score
TCTGGTCA,binding signal,GST-VND3 NAC domain,0.059 E-score
same,binding signal,GST-WRKY1(266-371),0.455 E-score
GTTGGTCA,binding signal,GST-ANAC055(1-171),0.182 E-score
same,binding signal,GST-ATAF1 NAC domain,0.131 E-score
same,binding signal,GST-NAP(1-166),0.117 E-score
same,binding signal,GST-VND3 NAC domain,0.0931 E-score
same,binding signal,GST-VND7 NAC domain,0.0967 E-score
same,binding signal,GST-WRKY1(266-371),0.448 E-score
AGGTCAAA,binding signal,GST-NTL6(1-168),0.0901 E-score
same,binding signal,GST-ANAC055(1-171),0.0973 E-score
same,binding signal,GST-ATAF1 NAC domain,0.0548 E-score
same,binding signal,GST-VND3 NAC domain,0.062 E-score
same,binding signal,GST-VND7 NAC domain,0.0735 E-score
same,binding signal,GST-WRKY1(266-371),0.482 E-score
TTCGTCAA,binding signal,GST-NTL6(1-168),0.0728 E-score
same,binding signal,GST-ANAC055(1-171),0.0829 E-score
same,binding signal,GST-ATAF1 NAC domain,0.106 E-score
same,binding signal,[1],0.0695 E-score
same,binding signal,GST-NST2(1-184),0.0662 E-score
same,binding signal,GST-VND3 NAC domain,0.0782 E-score
same,binding signal,GST-WRKY1(266-371),0.437 E-score
CTTGACCA,binding signal,GST-ANAC092(1-176),0.0818 E-score
same,binding signal,GST-ANAC019 NAC domain,0.0734 E-score
same,binding signal,GST-ANAC055(1-171),0.104 E-score
same,binding signal,GST-ATAF1 NAC domain,0.145 E-score
same,binding signal,GST-NST2(1-184),0.1 E-score
same,binding signal,GST-VND3 NAC domain,0.119 E-score
same,binding signal,GST-WRKY1(266-371),0.484 E-score
ATGGTCAA,binding signal,GST-NTL6(1-168),0.05 E-score
same,binding signal,GST-ANAC055(1-171),0.0866 E-score
same,binding signal,GST-ATAF1 NAC domain,0.155 E-score
same,binding signal,GST-NST2(1-184),0.0826 E-score
same,binding signal,GST-VND3 NAC domain,0.138 E-score
same,binding signal,GST-WRKY1(266-371),0.485 E-score
AGTCGTGC,binding signal,GST-ANAC019 NAC domain,0.412 E-score
same,binding signal,GST-ANAC055(1-171),0.341 E-score
same,binding signal,GST-ATAF1 NAC domain,0.264 E-score
same,binding signal,GST-VND3 NAC domain,0.324 E-score
same,binding signal,GST-VND7 NAC domain,0.273 E-score
same,binding signal,GST-WRKY1(266-371),0.294 E-score
TATGACCA,binding signal,GST-VND3 NAC domain,0.117 E-score
same,binding signal,GST-WRKY1(266-371),0.424 E-score
CACGGCTC,binding signal,GST-ANAC019 NAC domain,0.42 E-score
same,binding signal,GST-ANAC055(1-171),0.384 E-score
same,binding signal,GST-ATAF1 NAC domain,0.336 E-score
same,binding signal,[1],0.18 E-score
same,binding signal,GST-NAP(1-166),0.3 E-score
same,binding signal,GST-VND3 NAC domain,0.337 E-score
same,binding signal,GST-VND7 NAC domain,0.377 E-score
GTGGTCAA,binding signal,GST-ANAC092(1-176),0.0557 E-score
same,binding signal,GST-ANAC055(1-171),0.113 E-score
same,binding signal,GST-ATAF1 NAC domain,0.135 E-score
same,binding signal,GST-VND3 NAC domain,0.0872 E-score
same,binding signal,GST-WRKY1(266-371),0.489 E-score
ATTGGTCA,binding signal,GST-ANAC092(1-176),0.0884 E-score
same,binding signal,[1],0.105 E-score
same,binding signal,GST-VND3 NAC domain,0.0748 E-score
same,binding signal,GST-WRKY1(266-371),0.454 E-score
AAGGTCAG,binding signal,GST-ATAF1 NAC domain,0.0646 E-score
same,binding signal,GST-NTL8 NAC domain,0.0579 E-score
same,binding signal,GST-VND3 NAC domain,0.0582 E-score
same,binding signal,GST-WRKY1(266-371),0.425 E-score
AATTTGAC,binding signal,GST-ANAC055(1-171),0.0892 E-score
same,binding signal,GST-ATAF1 NAC domain,0.237 E-score
same,binding signal,GST-VND3 NAC domain,0.0556 E-score
same,binding signal,GST-WRKY1(266-371),0.451 E-score
TATGGTCA,binding signal,GST-ANAC055(1-171),0.0561 E-score
same,binding signal,GST-VND3 NAC domain,0.0521 E-score
same,binding signal,GST-WRKY1(266-371),0.428 E-score
